Assay results reported in PubChem BioAssay.
Potency and affinity values are given separately. Records with an inconclusive call do not appear. Calls of active or inactive are those of the source.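 How the source made its calls: active means falling signal with fitted half-maximal potency no higher than twice the top valid tested dose; inconclusive means poor fit quality, or flat fit spanning -70% to -30%; inactive means potency over limit, rising signal, or flat fit inside 30%.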

Assay: Cryptococcus neoformans growth inhibition, dose response, Alamar Blue, cherry-picks (AID 686998)
Details: 24 h; series mostly up to 35 µM

outcome, inactive:
C[C@@H]1CN([C@@H](C)CO)C(=O)c2cc(-c3ccc(C#N)cc3)cnc2O[C@@H]1CN(C)C(=O)Nc1ccc(F)cc1
CO[C@H]1CN(C)C(=O)c2cc(NC(=O)C3CCOCC3)ccc2OC[C@@H](C)NC[C@H]1C
CN1C(=O)c2cccc3c(S(=O)(=O)N(C)C)ccc1c23
N#Cc1ccc(C23CC4(C2)[C@H](CN(Cc2ccc(-c5ccccc5)cc2)[C@@H]4c2ccccc2)C3c2ccc(C(F)(F)F)cc2)cc1 (some centres not stated)
CN1C(=O)c2cc(NS(=O)(=O)c3cccc(F)c3)ccc2OC[C@@H]2O[C@@H](CC(=O)O)CC[C@H]21
COCC#Cc1cnc2c(c1)C(=O)N([C@@H](C)CO)C[C@@H](C)[C@@H](CN(C)C(=O)C1CC1)O2
CC(=O)N1[C@@H](CO)[C@H](c2ccc(-c3ccccc3)cc2)[C@@H]1CNC(=O)C1CC1
O=C(NCC[C@H]1CC[C@H](NS(=O)(=O)c2ccc(F)cc2)[C@@H](CO)O1)c1ccc2c(c1)OCO2
COCCNC(=O)C[C@@H]1C[C@H]2c3cc(NC(=O)C4CCC4)ccc3O[C@H]2[C@@H](CO)O1
COc1ccc(-n2cc(CNCCc3nc(C)cc(C)n3)c(-c3ccccc3Cl)n2)cc1
C[C@H]1CCCCO[C@H](CN(C)Cc2ccncc2)[C@@H](C)CN([C@@H](C)CO)C(=O)c2cc(NC(=O)CCCN(C)C)ccc2O1
COCC(=O)N1C[C@H](C)[C@H](OC)CN(C)C(=O)c2ccc(NC(=O)NC(C)C)cc2OC[C@@H]1C
COc1ccc(N2CCN(C(=O)CSc3ncnc4c3cnn4-c3ccc(OC)cc3)CC2)cc1
CC(=O)NC[C@H]1[C@@H](c2ccc(C3=CCCC3)cc2)[C@@H](CO)N1C(=O)NC(C)C
O=C(C[C@@H]1CC[C@H]2[C@@H](COC[C@@H](O)CN2C(=O)Nc2ccc(Cl)cc2)O1)NCCc1ccncc1
O=C(c1cccc(Br)c1)N1CCN(c2ccccn2)CC1
C[C@H]1CN([C@@H](C)CO)C(=O)Cc2cc(NC(=O)Nc3ccccc3)ccc2O[C@H]1CN(C)C(=O)Nc1ccc2c(c1)OCO2
O=C(CN(c1ccc(F)cc1)S(=O)(=O)c1ccccc1)NC1CCCCCC1
C[C@@H]1CN([C@@H](C)CO)C(=O)c2cc(NC(=O)Nc3ccc4c(c3)OCO4)ccc2O[C@H]1CN(C)Cc1ccc(Oc2ccccc2)cc1
O=C(Nc1ccc(F)cc1)N1C[C@H]2[C@@H](c3ccccc31)[C@@H](CO)N2Cc1cocn1
C[C@@H]1CCCCO[C@@H](CN(C)Cc2ccncc2)[C@@H](C)CN([C@H](C)CO)C(=O)c2cc(NC(=O)c3ccncc3)ccc2O1
CNC(=O)C[C@H]1CC[C@H]2[C@H](COc3ccc(NC(=O)c4cc(C)on4)cc3C(=O)N2C)O1
C[C@@H]1CN([C@@H](C)CO)S(=O)(=O)c2ccc(C#C[C@@H](C)O)cc2O[C@@H]1CN(C)C(=O)C1CCCCC1
C[C@H](CO)N1C[C@H](C)[C@H](CN(C)C(=O)Nc2cccc(F)c2)Oc2ncc(C#CCN(C)C)cc2C1=O
COc1ccccc1NC(=O)N[C@@H]1CC[C@H](CCn2cc(-c3ccccc3OC)nn2)O[C@H]1CO
CC(C)NC(=O)N(C)C[C@@H]1OCCCC[C@H](C)Oc2ccc(NC(=O)Cc3ccccc3)cc2C(=O)N([C@H](C)CO)C[C@H]1C
COc1cccc(C#Cc2cnc3c(c2)C(=O)N([C@H](C)CO)C[C@@H](C)[C@@H](CN(C)C(=O)C2CCOCC2)O3)c1
